Source: PubChem BioAssay
“And” between values parts separate entries of the source, which are not always exact repeats. Identical values can stand only once. The source made the active and inactive calls.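 Rule for the calls, unless noted: active = normalized viability below 100% at a tested concentration; inactive = the rest.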

Columns and labels:
[1] = Wnt pathway potentiators raising nuclear beta-catenin – imaging, WNT3A-conditioned medium, mouse C2C12, NPC library, primary screen (AID 1117326; in the data active = nuclear beta-catenin stimulation mostly above about 4.2%, no sharp cut-off; inactive = mostly below about 10%); conditions: stronger effect = higher value
[2] = stimulators of insulin release from INS-1E, primary screen, cell-based, 5 mM glucose, NPC library (AID 1117329;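 active = compound raises insulin release from rat beta cells at 5 mM glucose, no numeric limit stated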); conditions: rat INS-1E insulin secretion, at 10 µM, stronger effect = higher value
[3] = growth inhibition of GSK3B-pretreated HCT116 cells – cell-based, CellTiter-Glo, 0.2 to 20 µM (AID 1117336;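 active = compounds lowering colon cancer cell viability after pretreatment blocking the GSK3B kinase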); conditions: HCT116 viability after GSK3B inhibitor, at 20 µM, stronger effect = higher value
[4] = inhibition of endothelial tube formation, primary screen, imaging, VEGF stimulated, CD31 staining, tube area, NPC library (AID 1117340;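 active = compound that reduces growth-factor-driven endothelial tube area in a mixed cell culture, no cutoff stated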); conditions: VEGF-stimulated ADSC/ECFC co-culture, at 10 µM, stronger effect = higher value
[5] = GLP1 release stimulators, primary, NCI-H716, NPC library (AID 1117341;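 active = compound raises GLP1 secretion from the human gut endocrine cells, with no numeric limit stated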); conditions: NCI-H716 cells, at 10 µM, stronger effect = higher value
[6] = HCT116 colon cancer cell growth inhibition, primary screen, CellTiter-Glo luminescence, NPC library (AID 1117342;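 active = compounds that lower survival of HCT116 colon cancer cells in the luminescence readout, no numeric limit stated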); conditions: at 20 µM (top of the series)
[7] = reduced SW480 viability measured with CellTiter-Glo, NPC library, primary (AID 1117343;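 active = compounds that lower viability of the colon cancer cells in the luminescence readout, with no numeric limit stated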); conditions: CellTiter-Glo luminescence; at 20 µM (top of the series)
[8] = NPC library primary testing for decreased DLD-1 cell viability via CellTiter-Glo (AID 1117346;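 active = compounds that lower survival of DLD-1 colon cancer cells in the luminescence readout, no cutoff given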); conditions: DLD-1 viability, CellTiter-Glo luminescence; at 20 µM (top of the series)
[9] = target: 6-phosphogluconate dehydrogenase, decarboxylating (Homo sapiens) (UniProt P52209); experiment: inhibition of human phosphogluconate dehydrogenase – biochemical, recombinant enzyme, NADPH absorbance, primary screen (AID 1159550;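 active = at least 20% inhibition of 6-phosphogluconate dehydrogenase activity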); conditions: recombinant 6PGD, NADPH absorbance 341 nm; at 10 µM; stronger effect = higher value
[10] = modulation of C. elegans fzo-1 (AID 1259413; call rule not given here;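 note: fzo-1 mutant C. elegans worms in liquid wells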); conditions: C. elegans fzo-1 modulator screen, mean read-out; stronger effect = higher value
[11] = EMT-state selective cytotoxicity in co-culture – imaging, PC-3E GFP, TEM4-18 mCherry, primary screen (AID 1345086;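 active = compounds killing one labelled cell type while sparing the other, by normalised counts and ratio limits, not self-fluorescent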;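 note: cells exposed to compound for 72 h before imaging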;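 for red/green cell ratio (normalised): normalised mesenchymal count divided by normalised epithelial count so high means epithelial killing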); conditions: PC-3E GFP / TEM4-18 mCherry co-culture, imaging cell counts, at 1 µM
[12] = MELAS cybrid and Rieske KO viability enhancers – cell-based, MELAS cybrids, Rieske KO mouse fibroblasts, CellTiter-Glo, primary screen (AID 1508586;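 active = mean z-score across replicates of 1.96 or higher in either the MELAS or the Rieske mutant cell line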;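 note: z relative to plate mean and SD of compound and empty wells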); conditions: low glucose
[13] = drug combination growth inhibition, ovarian cancer – cell-based, oncology-focused library, rucaparib conditional, profiling panel (AID 1508598); conditions: patient-derived ovarian cancer cells, CellTiter-Glo viability, 144 h, stronger effect = lower value
[14] = target: NAD(+) hydrolase SARM1 (Homo sapiens) (UniProt Q6SZW1); experiment: blocking NAD cleavage by SARM1 SAM-TIR – cell lysate, NAD-Glo luminescence (AID 1508614;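 active = compound whose remaining NAD level is above about 45 nM, limit read from the data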;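 note: higher remaining NAD means stronger inhibition of SARM1 NADase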); conditions: SAM-TIR HEK293T lysate NADase, at 1 µM, stronger effect = higher value
[15] = target: Mitogen-activated protein kinase 7 (Homo sapiens) (UniProt Q13164); experiment: Gal4-ERK5 driven luciferase induction – cell-based, HTS, primary screen (AID 1508626;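 active = luciferase signal above three times the same-plate solvent-only control wells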;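 note: luciferase driven by Gal4-ERK5 fusion binding five Gal4 sites before minimal TATA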); conditions: HeLa Gal4-ERK5 transactivation, 18 h, at 5 µM, stronger effect = higher value
[16] = tested on: F380Y; experiment: BK channel mutant inhibitors and activators – cell-based, U2OS BacMam, thallium flux, beta subunits, selectivity assay, profiling panel (AID 1259406;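 active = thallium flux through the channel raised or lowered by more than 3 SD from vehicle-only wells, actives on both sides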;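 note: initial slope of Thallos dye fluorescence rise after thallium is added; log ratio against the mean of 0.3% DMSO vehicle wells on the same plate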); conditions: U2OS BacMam BK variants, at 30 µM
[17] = tested on: F380Y/beta1; experiment: as above; conditions: U2OS BacMam BK variants, at 30 µM
[18] = tested on: F380Y/beta2Delta; experiment: as above; conditions: U2OS BacMam BK variants, at 30 µM
[19] = tested on: F380Y/beta4; experiment: as above; conditions: U2OS BacMam BK variants, at 30 µM
[20] = target: Calcium-activated potassium channel subunit alpha-1 (Homo sapiens) + Leucine-rich repeat-containing protein 26 (Homo sapiens) (UniProt Q12791+Q2I0M4); experiment: as above; conditions: U2OS BacMam BK variants, F380Y/Slo1WT/gamma1, at 30 µM
Chain of Calcium-activated potassium channel subunit alpha-1 (Homo sapiens) + Leucine-rich repeat-containing protein 26 (Homo sapiens) (Q2I0M4 whole entry, looked up, one chain of several): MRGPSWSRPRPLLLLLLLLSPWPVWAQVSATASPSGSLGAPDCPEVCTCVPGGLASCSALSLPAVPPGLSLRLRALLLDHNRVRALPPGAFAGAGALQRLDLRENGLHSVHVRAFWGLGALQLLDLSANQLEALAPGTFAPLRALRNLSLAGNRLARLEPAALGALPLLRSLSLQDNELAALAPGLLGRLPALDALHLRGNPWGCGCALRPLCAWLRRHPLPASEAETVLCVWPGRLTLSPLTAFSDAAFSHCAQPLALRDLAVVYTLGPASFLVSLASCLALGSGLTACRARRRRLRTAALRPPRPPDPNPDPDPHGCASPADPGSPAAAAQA

Chain of 6-phosphogluconate dehydrogenase, decarboxylating (Homo sapiens) (P52209 whole entry, looked up): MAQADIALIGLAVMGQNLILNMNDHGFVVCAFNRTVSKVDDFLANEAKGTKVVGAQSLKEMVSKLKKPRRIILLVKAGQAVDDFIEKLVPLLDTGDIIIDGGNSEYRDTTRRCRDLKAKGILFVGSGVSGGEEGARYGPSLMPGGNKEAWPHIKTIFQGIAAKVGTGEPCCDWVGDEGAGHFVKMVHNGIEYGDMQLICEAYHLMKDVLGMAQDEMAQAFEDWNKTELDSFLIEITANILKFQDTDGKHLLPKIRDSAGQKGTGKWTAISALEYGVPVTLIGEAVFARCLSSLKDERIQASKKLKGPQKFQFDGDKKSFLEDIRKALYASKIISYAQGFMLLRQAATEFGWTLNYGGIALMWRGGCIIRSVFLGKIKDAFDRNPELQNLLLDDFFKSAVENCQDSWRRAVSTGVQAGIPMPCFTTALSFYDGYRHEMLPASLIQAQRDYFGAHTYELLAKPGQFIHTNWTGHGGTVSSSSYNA
Chain of NAD(+) hydrolase SARM1 (Homo sapiens) (Q6SZW1 whole entry, looked up, the tested form may be a part): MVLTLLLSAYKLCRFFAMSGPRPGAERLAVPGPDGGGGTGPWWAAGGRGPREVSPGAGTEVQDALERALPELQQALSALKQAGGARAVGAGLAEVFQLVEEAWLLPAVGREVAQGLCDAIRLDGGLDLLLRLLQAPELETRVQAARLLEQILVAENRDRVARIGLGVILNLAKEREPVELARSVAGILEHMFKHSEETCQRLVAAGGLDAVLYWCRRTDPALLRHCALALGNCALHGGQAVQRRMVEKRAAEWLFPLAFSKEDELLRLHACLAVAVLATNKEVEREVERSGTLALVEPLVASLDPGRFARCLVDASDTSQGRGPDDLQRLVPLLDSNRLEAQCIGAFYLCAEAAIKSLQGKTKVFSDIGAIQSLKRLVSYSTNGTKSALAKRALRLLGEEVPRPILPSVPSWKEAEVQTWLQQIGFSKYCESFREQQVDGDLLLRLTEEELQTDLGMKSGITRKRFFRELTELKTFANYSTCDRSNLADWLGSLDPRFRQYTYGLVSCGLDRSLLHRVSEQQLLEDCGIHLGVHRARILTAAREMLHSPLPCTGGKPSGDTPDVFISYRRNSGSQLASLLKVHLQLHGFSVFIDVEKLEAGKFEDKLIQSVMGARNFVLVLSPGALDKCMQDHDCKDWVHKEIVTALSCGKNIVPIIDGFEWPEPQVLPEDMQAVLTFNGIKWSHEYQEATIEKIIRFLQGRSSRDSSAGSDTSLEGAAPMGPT
Chain of Mitogen-activated protein kinase 7 (Homo sapiens) (Q13164 whole entry, looked up, the tested form may be a part): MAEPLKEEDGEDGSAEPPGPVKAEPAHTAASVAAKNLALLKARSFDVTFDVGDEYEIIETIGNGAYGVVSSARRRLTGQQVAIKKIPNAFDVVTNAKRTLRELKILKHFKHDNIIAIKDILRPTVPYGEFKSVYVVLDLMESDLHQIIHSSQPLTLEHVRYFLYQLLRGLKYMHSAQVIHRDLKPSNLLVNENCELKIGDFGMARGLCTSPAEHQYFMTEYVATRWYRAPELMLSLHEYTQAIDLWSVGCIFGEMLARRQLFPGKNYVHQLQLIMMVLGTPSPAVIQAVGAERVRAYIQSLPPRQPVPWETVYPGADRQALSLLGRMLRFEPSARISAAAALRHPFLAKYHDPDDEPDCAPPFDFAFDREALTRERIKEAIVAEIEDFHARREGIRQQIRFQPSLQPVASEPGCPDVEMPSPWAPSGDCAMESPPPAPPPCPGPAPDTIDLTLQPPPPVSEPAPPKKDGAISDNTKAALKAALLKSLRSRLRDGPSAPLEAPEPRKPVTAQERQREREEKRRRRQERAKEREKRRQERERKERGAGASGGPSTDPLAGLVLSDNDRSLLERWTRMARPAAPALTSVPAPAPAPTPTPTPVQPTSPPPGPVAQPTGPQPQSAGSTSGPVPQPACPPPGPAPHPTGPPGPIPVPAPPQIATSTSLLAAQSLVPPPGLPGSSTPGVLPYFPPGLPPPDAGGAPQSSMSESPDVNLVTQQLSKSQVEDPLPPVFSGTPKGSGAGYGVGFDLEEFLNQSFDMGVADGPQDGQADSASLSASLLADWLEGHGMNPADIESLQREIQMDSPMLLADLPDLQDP

O=C1CCC(N2C(=O)c3ccccc3C2=O)C(=O)N1 (stereo not given)
1.23: normalised cell number ([11]; measured here: epithelial PC-3E GFP cell survival)
inactive: nuclear beta-catenin stimulation ([1]; at 10 µM) 2.4% | insulin secretion stimulation [2] 0.6% | viability decrease [3] -12.6% | tube area decrease [4] 5.6% | GLP1 secretion stimulation [5] -3.8% | inhibition of viability [6] 6.9% | viability decrease (inhibition) [7] 11.1% | inhibition [9] -1.45% | mean signal [10] 238 | red/green cell ratio (normalised) ([11]; actives lie on both sides, counts scaled to control wells, 1 = unselective) 1.17 | z-score ([12]; MELAS cybrid survival, CellTiter-Glo 48 h, stronger effect = higher value) -0.413 and 0.577 and -0.221 | viability ([13]; at 0.000305 µM, OCI-C5x cells, with rucaparib 10 µM, 100% = cells with rucaparib alone) 117% | viability ([13]; at 0.000305 µM, OCI-P5x cells, without rucaparib) 103% | viability ([13]; at 0.00122 µM, OCI-C5x cells, with rucaparib 10 µM, 100% = cells with rucaparib alone) 108% | viability ([13]; at 0.00122 µM, OCI-C5x cells, without rucaparib) 102% | viability ([13]; at 0.00122 µM, OCI-P5x cells, with rucaparib 20 µM, 100% = cells with rucaparib alone) 100% | viability ([13]; at 0.00122 µM, OCI-P5x cells, without rucaparib) 109% | viability ([13]; at 0.00488 µM, OCI-C5x cells, with rucaparib 10 µM, 100% = cells with rucaparib alone) 110% | viability ([13]; at 0.00488 µM, OCI-P5x cells, with rucaparib 20 µM, 100% = cells with rucaparib alone) 112% | viability ([13]; at 0.00488 µM, OCI-P5x cells, without rucaparib) 106% | viability ([13]; at 0.0195 µM, OCI-C5x cells, with rucaparib 10 µM, 100% = cells with rucaparib alone) 111% | viability ([13]; at 0.0195 µM, OCI-C5x cells, without rucaparib) 109% | viability ([13]; at 0.0195 µM, OCI-P5x cells, with rucaparib 20 µM, 100% = cells with rucaparib alone) 112% | viability ([13]; at 0.0195 µM, OCI-P5x cells, without rucaparib) 111% | viability ([13]; at 0.0781 µM, OCI-C5x cells, with rucaparib 10 µM, 100% = cells with rucaparib alone) 113% | viability ([13]; at 0.0781 µM, OCI-C5x cells, without rucaparib) 104% | viability ([13]; at 0.0781 µM, OCI-P5x cells, with rucaparib 20 µM, 100% = cells with rucaparib alone) 107% | viability ([13]; at 0.0781 µM, OCI-P5x cells, without rucaparib) 115% | viability ([13]; at 0.313 µM, OCI-C5x cells, with rucaparib 10 µM, 100% = cells with rucaparib alone) 114% | viability ([13]; at 0.313 µM, OCI-C5x cells, without rucaparib) 109% | viability ([13]; at 0.313 µM, OCI-P5x cells, with rucaparib 20 µM, 100% = cells with rucaparib alone) 112% | viability ([13]; at 0.313 µM, OCI-P5x cells, without rucaparib) 119% | viability ([13]; at 1.25 µM, OCI-C5x cells, with rucaparib 10 µM, 100% = cells with rucaparib alone) 114% | viability ([13]; at 1.25 µM, OCI-C5x cells, without rucaparib) 103% | viability ([13]; at 1.25 µM, OCI-P5x cells, with rucaparib 20 µM, 100% = cells with rucaparib alone) 116% | viability ([13]; at 1.25 µM, OCI-P5x cells, without rucaparib) 117% | viability ([13]; at 5 µM, OCI-C5x cells, with rucaparib 10 µM, 100% = cells with rucaparib alone) 116% | viability ([13]; at 5 µM, OCI-C5x cells, without rucaparib) 108% | viability ([13]; at 5 µM, OCI-P5x cells, with rucaparib 20 µM, 100% = cells with rucaparib alone) 114% | viability ([13]; at 5 µM, OCI-P5x cells, without rucaparib) 115% | remaining NAD [14] 10 nM | luciferase signal [15] 36 AU | log fold change Tl+ flux [16] -0.00432 | log fold change Tl+ flux [17] -0.0788 | log fold change Tl+ flux [18] -0.0091 | log fold change Tl+ flux [19] 0.0329 | log fold change Tl+ flux [20] -0.00962
2.1%: nuclear beta-catenin stimulation ([1]; stimulation, at 2 µM)
1.44: normalised cell number ([11]; measured here: mesenchymal TEM4-18 mCherry cell survival)
active: viability decrease (inhibition) [8] 53.7% | viability ([13]; at 0.000305 µM, OCI-C5x cells, without rucaparib) 95% | viability ([13]; at 0.000305 µM, OCI-P5x cells, with rucaparib 20 µM, 100% = cells with rucaparib alone) 99.4% | viability ([13]; at 0.00488 µM, OCI-C5x cells, without rucaparib) 99.5%
-0.261 and 0.0412 and -1.15: z-score ([12]; Rieske KO mouse fibroblast survival, CellTiter-Glo 72 h)
